According to PubChem BioAssay AID1159580 (chemical genetic matrix, 2015):
About 2,000 (36%) of roughly 5,500 compounds were called active. Another 18% or so got no clear call; they are omitted. Rule as the data show it: active = normalized growth mostly below about 0.91 (no sharp cut-off); inconclusive = no clear call, values can overlap the other calls; inactive = mostly above about 0.92. The list shows a part of the results.

Assay: chemical genetic growth profiling, strain panel (AID 1159580);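 also: tested at 20 µM; growth read once vehicle control cultures reached saturation at 30 °C; 1 = growth at the plate median or of vehicle wells; lower values mean less growth of the strain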
Details: S. cerevisiae deletion strains, growth OD
[1] = locus YHR030C, strain SLT2, stronger effect = lower value
[2] = locus YHR079C, strain IRE1, stronger effect = lower value
[3] = locus YJL095W, strain BCK1, stronger effect = lower value
[4] = locus YJR066W, strain TOR1, stronger effect = lower value
[5] = locus YLR113W, strain HOG1, stronger effect = lower value
[6] = locus YNL183C, strain NPR1, stronger effect = lower value
[7] = locus YOR231W, strain MKK1, stronger effect = lower value
[8] = locus YPL256C, strain CLN2, stronger effect = lower value
[9] = locus YAL040C, strain CLN3, stronger effect = lower value
[10] = locus YCL061C, strain MRC1 (second series), stronger effect = lower value
[11] = locus YDR150W, strain NUM1, stronger effect = lower value
[12] = locus YER002W, strain NOP16, stronger effect = lower value
[13] = locus YNL175C, strain NOP13, stronger effect = lower value
[14] = locus YNL197C, strain WHI3, stronger effect = lower value
[15] = locus YNL224C, strain SQS1, stronger effect = lower value
[16] = locus YOR083W, strain WHI5 (second series), stronger effect = lower value
[17] = locus YPL241C, strain CIN2, stronger effect = lower value

Measured: normalized growth

NCCCC(O)(P(=O)(O)O)P(=O)(O)O
active: locus YPL051W, strain arl3, stronger effect = lower value 0.899
inactive: locus YAL021C, strain ccr4, stronger effect = lower value 0.993 | locus YAL026C, strain drs2, stronger effect = lower value 0.983 | locus YAL030W, strain snc1, stronger effect = lower value 0.993 | locus YBL061C, strain skt5, stronger effect = lower value 0.978 | locus YBR009C, strain hhf1, stronger effect = lower value 0.988 | locus YBR023C, strain chs3, stronger effect = lower value 0.992 | locus YBR171W, strain sec66, stronger effect = lower value 0.953 | locus YBR231C, strain swc5, stronger effect = lower value 0.977 | locus YBR279W, strain paf1, stronger effect = lower value 0.981 | locus YCL011C, strain gbp2, stronger effect = lower value 0.997 | locus YCL016C, strain dcc1, stronger effect = lower value 0.984 | locus YCL061C, strain MRC1, stronger effect = lower value 0.976 | locus YCL069W, strain vba3, stronger effect = lower value 0.991 | locus YCR088W, strain abp1, stronger effect = lower value 0.972 | locus YDL005C, strain med2, stronger effect = lower value 0.99 | locus YDL040C, strain nat1, stronger effect = lower value 0.989 | locus YDR001C, strain nth1, stronger effect = lower value 0.983 | locus YDR069C, strain doa4, stronger effect = lower value 1 | locus YDR137W, strain rgp1, stronger effect = lower value 1 | locus YDR159W, strain sac3, stronger effect = lower value 1 | locus YDR195W, strain ref2 0.943 | locus YDR297W, strain sur2, stronger effect = lower value 0.991 | locus YDR334W, strain swr1, stronger effect = lower value 0.967 | locus YDR335W, strain msn5, stronger effect = lower value 0.99 | locus YDR392W, strain spt3, stronger effect = lower value 0.964 | locus YEL003W, strain gim4, stronger effect = lower value 0.989 | locus YEL037C, strain rad23, stronger effect = lower value 0.978 | locus YEL061C, strain CIN8 (second series), stronger effect = lower value 0.973 | locus YER015W, strain faa2, stronger effect = lower value 0.987 | locus YER016W, strain bim1, stronger effect = lower value 0.984 | locus YER111C, strain swi4, stronger effect = lower value 0.978 | locus YER155C, strain BEM2 (second series), stronger effect = lower value 0.968 | locus YFR010W, strain ubp6, stronger effect = lower value 0.968 | locus YGL167C, strain pmr1, stronger effect = lower value 0.98 | locus YGL173C, strain kem1, stronger effect = lower value 0.959 | locus YGL227W, strain vid30, stronger effect = lower value 0.97 | locus YGL240W, strain doc1, stronger effect = lower value 0.995 | locus YGL253W, strain hxk2, stronger effect = lower value 0.977 | locus YHR013C, strain ard1, stronger effect = lower value 0.97 | locus YHR027C, strain rpn1, stronger effect = lower value 0.983 | [1] 0.979 | [2] 0.968 | locus YHR142W, strain chs7, stronger effect = lower value 0.972 | locus YJL092W, strain hpr5, stronger effect = lower value 0.972 | locus YJL095W, strain BCK1 (second series), stronger effect = lower value 0.985 | [3] 1 | locus YJL115W, strain asf1, stronger effect = lower value 0.976 | locus YJL129C, strain trk1, stronger effect = lower value 0.964 | locus YJL154C, strain vps35, stronger effect = lower value 0.974 | locus YJL164C, strain tpk1, stronger effect = lower value 0.996 | locus YJL166W, strain qcr8, stronger effect = lower value 1 | locus YJL187C, strain SWE1, stronger effect = lower value 0.991 | [4] 0.952 | locus YKL160W, strain elf1, stronger effect = lower value 0.99 | locus YKR026C, strain gcn3, stronger effect = lower value 0.98 | locus YKR091W, strain srl3, stronger effect = lower value 0.981 | locus YLL001W, strain dnm1, stronger effect = lower value 0.987 | locus YLL026W, stronger effect = lower value 0.995 | locus YLL041C, strain sdh2, stronger effect = lower value 1.01 | locus YLR027C, strain aat2, stronger effect = lower value 1 | [5] 1 | locus YLR221C, strain rsa3, stronger effect = lower value 0.99 | locus YLR258W, strain gsy2, stronger effect = lower value 0.998 | locus YLR262C, strain YPT6 (second series), stronger effect = lower value 0.973 | locus YLR320W, strain mms22, stronger effect = lower value 0.987 | locus YLR342W, strain FKS1, stronger effect = lower value 0.978 | locus YLR357W, strain rsc2, stronger effect = lower value 0.975 | locus YLR370C, strain arc18, stronger effect = lower value 0.976 | locus YLR384C, strain iki3, stronger effect = lower value 0.978 | locus YML120C, strain ndi1, stronger effect = lower value 0.989 | locus YMR058W, strain fet3, stronger effect = lower value 0.977 | locus YMR125W, strain sto1, stronger effect = lower value 0.978 | locus YMR129W, stronger effect = lower value 0.99 | locus YMR205C, strain PFK2, stronger effect = lower value 0.996 | locus YMR231W, strain pep5, stronger effect = lower value 0.962 | locus YNL071W, strain lat1, stronger effect = lower value 0.985 | [6] 0.978 | locus YNL209W, strain ssb2, stronger effect = lower value 0.982 | locus YNL248C, strain rpa49, stronger effect = lower value 0.985 | locus YNL322C, strain KRE1 (second series), stronger effect = lower value 0.98 | locus YNR049C, strain mso1, stronger effect = lower value 0.987 | locus YOR001W, strain rrp6, stronger effect = lower value 0.983 | locus YOR070C, strain gyp1, stronger effect = lower value 0.972 | locus YOR080W, strain dia2, stronger effect = lower value 0.979 | locus YOR083W, strain WHI5, stronger effect = lower value 0.99 | locus YOR106W, strain vam3, stronger effect = lower value 0.956 | [7] 0.989 | locus YOR265W, strain rbl2, stronger effect = lower value 0.995 | locus YOR270C, strain vph1, stronger effect = lower value 0.965 | locus YOR290C, strain snf2, stronger effect = lower value 0.98 | locus YPL078C, strain atp4, stronger effect = lower value 0.976 | locus YPL106C, strain sse1, stronger effect = lower value 0.983 | locus YPL240C, strain hsp82, stronger effect = lower value 0.992 | [8] 0.973

CP(=O)(O)CCCN
inactive: [9] 1 | [10] 1 | [11] 0.983 | [12] 0.994 | locus YNL153C, strain GIM3, stronger effect = lower value 0.99 | [13] 0.996 | [14] 1.02 | [15] 0.98 | [16] 1.01 | [17] 0.989

NCCCP(=O)(O)O
inactive: [9] 1.04 | [10] 0.998 | [11] 1.01 | locus YDR363W, strain ESC2, stronger effect = lower value 0.956 | [12] 0.981 | locus YGR229C, strain SMI1, stronger effect = lower value 0.984 | [13] 0.978 | [14] 0.979 | [15] 1 | [16] 0.98 | locus YPL055C, strain LGE1, stronger effect = lower value 1.02 | [17] 0.995

Cc1cc(-c2onc(C)c2C(=O)Sc2ccccc2)no1
active: [1] 0.743 | [5] 0.453 | [8] 0.695
inactive: locus YAR019C, strain CDC15, stronger effect = lower value 0.941 | locus YBL105C, strain PKC1, stronger effect = lower value 0.963 | locus YBR135W, strain CKS1, stronger effect = lower value 0.939 | locus YBR136W, strain MEC1, stronger effect = lower value 0.961 | locus YBR160W, strain CDC28, stronger effect = lower value 0.954 | locus YDL017W, strain CDC7, stronger effect = lower value 0.957 | locus YDL028C, strain MPS1, stronger effect = lower value 0.958 | locus YDL101C, strain DUN1, stronger effect = lower value 0.959 | locus YDL108W, strain KIN28, stronger effect = lower value 0.962 | locus YDL132W, strain cdc53, stronger effect = lower value 0.926 | locus YDL214C, strain PRR2, stronger effect = lower value 0.826 | locus YDR052C, strain DBF4, stronger effect = lower value 0.971 | locus YDR054C, strain cdc34, stronger effect = lower value 0.918 | locus YDR226W, strain ADK1, stronger effect = lower value 0.954 | locus YDR477W, strain SNF1, stronger effect = lower value 0.811 | locus YER123W, strain YCK3, stronger effect = lower value 0.736 | locus YER133W, strain GLC7, stronger effect = lower value 0.823 | locus YFL009W, strain cdc4, stronger effect = lower value 0.921 | locus YFL029C, strain CAK1, stronger effect = lower value 0.921 | locus YFR003C, strain YPI1, stronger effect = lower value 0.958 | locus YFR019W, strain FAB1, stronger effect = lower value 0.909 | locus YFR028C, strain CDC14, stronger effect = lower value 0.96 | locus YGR040W, strain KSS1, stronger effect = lower value 0.852 | locus YGR052W, strain FMP48, stronger effect = lower value 0.81 | locus YGR092W, strain DBF2, stronger effect = lower value 0.705 | [2] 0.704 | locus YHR082C, strain KSP1, stronger effect = lower value 0.901 | locus YHR205W, strain SCH9, stronger effect = lower value 0.657 | locus YIL147C, strain SLN1, stronger effect = lower value 0.958 | [3] 0.704 | locus YJL128C, strain PBS2, stronger effect = lower value 0.888 | locus YJL157C, strain FAR1, stronger effect = lower value 0.819 | locus YJR016C, strain ILV3, stronger effect = lower value 0.944 | locus YJR066W, strain TOR1 (second series), stronger effect = lower value 0.708 | [4] 0.892 | locus YKL048C, strain ELM1, stronger effect = lower value 0.942 | locus YKL067W, strain YNK1, stronger effect = lower value 0.824 | locus YKL101W, strain HSL1, stronger effect = lower value 0.881 | locus YKL193C, strain SDS22, stronger effect = lower value 0.942 | locus YKL203C, strain TOR2, stronger effect = lower value 0.885 | locus YLR133W, strain CKI1, stronger effect = lower value 0.867 | locus YLR403W, strain SFP1, stronger effect = lower value 0.794 | locus YML070W, strain DAK1, stronger effect = lower value 0.829 | locus YMR001C, strain CDC5, stronger effect = lower value 0.935 | locus YMR205C, strain PFK2 (second series), stronger effect = lower value 0.87 | locus YMR277W, strain FCP1, stronger effect = lower value 0.925 | locus YNL006W, strain LST8, stronger effect = lower value 0.962 | locus YNL020C, strain ARK1, stronger effect = lower value 0.846 | locus YNL161W, strain CBK1, stronger effect = lower value 0.947 | [6] 0.68 | locus YNL207W, strain RIO2, stronger effect = lower value 0.947 | locus YNL222W, strain SSU72, stronger effect = lower value 0.943 | locus YNL307C, strain MCK1 (second series), stronger effect = lower value 0.802 | locus YOL078W, strain AVO1, stronger effect = lower value 0.918 | locus YOL136C, strain PFK27, stronger effect = lower value 0.843 | locus YOR061W, strain CKA2, stronger effect = lower value 0.859 | locus YOR119C, strain RIO1, stronger effect = lower value 0.836 | [7] 0.75 | locus YOR329C, strain SCD5, stronger effect = lower value 0.95 | locus YPL031C, strain PHO85, stronger effect = lower value 0.783 | locus YPL153C, strain RAD53, stronger effect = lower value 0.756 | locus YPL204W, strain HRR25, stronger effect = lower value 0.805 | locus YPL209C, strain IPL1, stronger effect = lower value 0.944 | locus YPR025C, strain CCL1, stronger effect = lower value 0.956 | locus YPR106W, strain ISR1, stronger effect = lower value 0.973 | locus YPR111W, strain DBF20, stronger effect = lower value 0.97 | strain NNK1, stronger effect = lower value 0.953 | strain TSCII, stronger effect = lower value 0.93
